# Measured values from PubChem BioAssay (NCI).
# Where “and” joins values, the source holds several entries; their conditions need not be identical. Equal values may be shown once. This is part of a sample that, as a whole, favours compounds with a hit. Of some 83,000 tested, about 20% had one in any assay.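 For each line, cells grew in 96-well plates with the test compound present at a single concentration for 48 hours.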 Calls of active or inactive are those of the source. The calls were made as follows: active = growth percent below 10; inactive = the rest.
# Assays:
# Test in all cases: NCI-60 one-dose screen, 48 h (100 = growth as untreated, 0 = no growth, -100 = all killed)
# [1] = test system: NCI-H23 lung
# [2] = test system: NCI-H226 lung
# [3] = test system: NCI-H322M lung
# [4] = test system: HOP-62 NSCLC
# [5] = test system: NCI-H460 lung
# [6] = test system: HOP-92 NSCLC
# [7] = test system: NCI-H522 lung
# [8] = test system: A549/ATCC NSCLC
# [9] = test system: 786-0 renal
# [10] = test system: COLO 205 colon
# [11] = test system: DU-145 prostate
# [12] = test system: K-562 leukemia
# [13] = test system: MALME-3M melanoma
# [14] = test system: MDA-MB-231 breast
# [15] = test system: RXF 393 renal
# [16] = test system: SF-268 CNS
# [17] = test system: SF-295 CNS
# [18] = test system: SF-539 CNS
# [19] = test system: UACC-257 melanoma
# [20] = test system: M14 melanoma
compound,measurement,setting,value
CC(=O)O[C@H]1C[C@@H]2OC3C=C(C)CCC3(C)[C@@]1(C)[C@@]21CO1 (some centres not stated),growth,[1]; 10 µM unless noted,-32.5% (active) and -10.8% (active)
same,growth,[2]; 10 µM unless noted,-24.8% (active)
same,growth,[3]; 10 µM unless noted,-19.5% (active)
same,growth,[4]; 10 µM unless noted,17% (inactive) and -10.8% (active)
same,growth,[5]; 10 µM unless noted,0.408% (active) and -3.28% (active)
same,growth,[6]; 10 µM,-21.3% (active) and -15.3% (active)
same,growth,[7]; 10 µM unless noted,-46.4% (active) and -45.1% (active)
same,growth,[8]; 10 µM unless noted,-9.42% (active) and -20.5% (active)
same,growth,[9]; 10 µM unless noted,-15.6% (active) and -10.8% (active)
same,growth,[10]; 10 µM unless noted,-61.6% (active) and -70.2% (active)
same,growth,[11]; 10 µM unless noted,-10.8% (active) and -37.3% (active)
same,growth,[12]; 10 µM unless noted,3.64% (active) and -17.5% (active)
same,growth,[13]; 10 µM unless noted,-35.1% (active) and -36% (active)
same,growth,[14]; 10 µM unless noted,-12.8% (active) and -34.4% (active)
same,growth,[15]; 10 µM unless noted,-21.4% (active) and -34.9% (active)
same,growth,[16]; 10 µM unless noted,1.16% (active) and -20.3% (active)
same,growth,[17]; 10 µM unless noted,-26.1% (active) and 0.436% (active)
same,growth,[18]; 10 µM unless noted,-24.5% (active) and -26.6% (active)
same,growth,[19]; 10 µM unless noted,-26% (active) and -33.7% (active)
same,growth,[20]; 10 µM unless noted,-81.2% (active) and -64.8% (active)
COC1=C(C)C(=O)C2=C(C1=O)C(CO)N1C(C#N)C3CC4C(C1C2N1CCOC41)N3C (configuration not stated),growth,[1]; 10 µM unless noted,-45.1% (active)
same,growth,[2]; 10 µM unless noted,-14.5% (active)
same,growth,[3]; 10 µM unless noted,-23.7% (active)
same,growth,[4]; 10 µM unless noted,-42% (active)
same,growth,[5]; 10 µM unless noted,-14.9% (active)
same,growth,[7]; 10 µM unless noted,-83.2% (active)
same,growth,[8]; 10 µM unless noted,-3.64% (active)
same,growth,[9]; 10 µM unless noted,-21.9% (active)
same,growth,[10]; 10 µM unless noted,-74.5% (active)
same,growth,[11]; 10 µM unless noted,1.67% (active)
same,growth,[12]; 10 µM unless noted,-45.3% (active)
same,growth,[13]; 10 µM unless noted,-97.4% (active)
same,growth,[14]; 10 µM unless noted,-11.9% (active)
same,growth,[15]; 10 µM unless noted,-88.9% (active)
same,growth,[16]; 10 µM unless noted,-13.6% (active)
same,growth,[17]; 10 µM unless noted,-29.7% (active)
same,growth,[18]; 10 µM unless noted,-60.3% (active)
same,growth,[19]; 10 µM unless noted,2.61% (active)
same,growth,[20]; 10 µM unless noted,-85.9% (active)
Cc1cc(N=Nc2ccccc2C)ccc1N,growth,[1]; 10 µM unless noted,79.6% (inactive)
same,growth,[2]; 10 µM unless noted,71.1% (inactive)
same,growth,[3]; 10 µM unless noted,89.2% (inactive)
same,growth,[4]; 10 µM unless noted,69.3% (inactive)
same,growth,[5]; 10 µM unless noted,80.7% (inactive)
same,growth,[6]; 10 µM,48.8% (inactive)
same,growth,[7]; 10 µM unless noted,57.6% (inactive)
same,growth,[8]; 10 µM unless noted,47.6% (inactive)
same,growth,[9]; 10 µM unless noted,-13.5% (active)
same,growth,[10]; 10 µM unless noted,111% (inactive)
same,growth,[11]; 10 µM unless noted,68.1% (inactive)
same,growth,[12]; 10 µM unless noted,65.7% (inactive)
same,growth,[13]; 10 µM unless noted,68.6% (inactive)
same,growth,[14]; 10 µM unless noted,75.1% (inactive)
same,growth,[15]; 10 µM unless noted,99.6% (inactive)
same,growth,[16]; 10 µM unless noted,47.3% (inactive)
same,growth,[17]; 10 µM unless noted,83.9% (inactive)
same,growth,[18]; 10 µM unless noted,48.9% (inactive)
same,growth,[19]; 10 µM unless noted,132% (inactive)
S=C(SSC(=S)N1CCCCC1)N1CCCCC1,growth,[1]; 10 µM,101% (inactive)
same,growth,[1]; 100 µM,-5.33% (active)
same,growth,[2]; 10 µM,104% (inactive)
same,growth,[2]; 100 µM,10.4% (inactive)
same,growth,[3]; 10 µM,102% (inactive)
same,growth,[3]; 100 µM,32% (inactive)
same,growth,[4]; 10 µM,110% (inactive)
same,growth,[4]; 100 µM,37.6% (inactive)
same,growth,[5]; 10 µM,91.9% (inactive)
same,growth,[5]; 100 µM,-2.57% (active)
same,growth,[6]; 10 µM,101% (inactive)
same,growth,[6]; 100 µM,9.88% (active)
same,growth,[7]; 10 µM,87% (inactive)
same,growth,[7]; 100 µM,-44.2% (active)
same,growth,[8]; 10 µM,93.3% (inactive)
same,growth,[8]; 100 µM,26.1% (inactive)
same,growth,[9]; 10 µM,98.7% (inactive)
same,growth,[9]; 100 µM,-3.71% (active)
same,growth,[10]; 10 µM,110% (inactive)
same,growth,[10]; 100 µM,-69.1% (active)
same,growth,[11]; 10 µM,107% (inactive)
same,growth,[11]; 100 µM,9.68% (active)
same,growth,[12]; 10 µM,102% (inactive)
same,growth,[12]; 100 µM,-13.7% (active)
same,growth,[13]; 10 µM,124% (inactive)
same,growth,[13]; 100 µM,-76.9% (active)
same,growth,[14]; 10 µM,104% (inactive)
same,growth,[14]; 100 µM,-35.8% (active)
same,growth,[15]; 10 µM,114% (inactive)
same,growth,[15]; 100 µM,-15.7% (active)
same,growth,[16]; 10 µM,101% (inactive)
same,growth,[16]; 100 µM,0.593% (active)
same,growth,[17]; 10 µM,97.3% (inactive)
same,growth,[17]; 100 µM,1.68% (active)
same,growth,[18]; 10 µM,104% (inactive)
same,growth,[18]; 100 µM,-61.6% (active)
same,growth,[19]; 10 µM,87.7% (inactive)
same,growth,[19]; 100 µM,40.5% (inactive)
same,growth,[20]; 10 µM,92.6% (inactive)
same,growth,[20]; 100 µM,-49.6% (active)
CC[C@@]1(O)C(=O)OCc2c1cc1n(c2=O)Cc2cc3ccccc3nc2-1,growth,[1]; 10 µM unless noted,-26.7% (active)
same,growth,[2]; 10 µM unless noted,-54% (active)
same,growth,[3]; 10 µM unless noted,-19.4% (active)
same,growth,[4]; 10 µM unless noted,-10.3% (active)
same,growth,[5]; 10 µM unless noted,-25.8% (active)
same,growth,[7]; 10 µM unless noted,-49% (active)
same,growth,[8]; 10 µM unless noted,-21.1% (active)
same,growth,[9]; 10 µM unless noted,-18.5% (active)
same,growth,[10]; 10 µM unless noted,-38% (active)
same,growth,[11]; 10 µM unless noted,-31.9% (active)
same,growth,[12]; 10 µM unless noted,0.554% (active)
same,growth,[13]; 10 µM unless noted,-59.5% (active)
same,growth,[14]; 10 µM unless noted,28.6% (inactive)
same,growth,[15]; 10 µM unless noted,6.33% (active)
same,growth,[16]; 10 µM unless noted,2.82% (active)
same,growth,[17]; 10 µM unless noted,-14.4% (active)
same,growth,[18]; 10 µM unless noted,-46.4% (active)
same,growth,[19]; 10 µM unless noted,-17.8% (active)
same,growth,[20]; 10 µM unless noted,-39% (active)
